Values without a mark were called inactive. The list shows a part of the results. Calls of active or inactive are those of the source. Rule as the data show it, unless noted: active = inhibition above about 30%; inactive = the rest.
How the values were obtained:
[1] = molecular target: Nuclear receptor coactivator 3 (Homo sapiens) (UniProt Q9Y6Q9); assay: NCOA3 GAL4-fusion reporter inhibition – cell-based, luminescence, quadruplicate, confirmation (AID 588792;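 active = mean inhibition over 43.08%, the solvent-only control mean plus 3 SD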;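 also: 0% = DMSO treated cells and 100% = gossypol at 36 µM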); settings: HEK293 GAL4-SRC3 luciferase reporter, at 3.6 µM, active compounds read high
[2] = tested on: transactivating tegument protein VP16 (Human herpesvirus 1), Gal4-VP16 luciferase reporter; assay: repression of VP16-driven luciferase reporter – cell-based, luminescence, high throughput, counter-screen for SRC3 inhibitor project (AID 588794); settings: mammalian cells, at 3.6 µM, active compounds read high
[3] = molecular target: Nuclear receptor coactivator 1 (Homo sapiens) (UniProt Q15788); assay: NCOA1 GAL4-fusion reporter inhibition – cell-based, luminescence, quadruplicate, confirmation (AID 588820;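 active = mean inhibition above 46.68%, the untreated control wells mean plus 3 SD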;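 also: 0% = DMSO wells and 100% = gossypol 36 µM treated wells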); settings: HEK293 GAL4-SRC1 luciferase reporter, at 3.6 µM, active compounds read high
[4] = repression of VP16-driven luciferase reporter – cell-based, luminescence, high throughput, counter-screen for SRC1 inhibitor project (AID 588824; in the data active = inhibition above about 25%); settings: cell-based VP16 transactivation luciferase luminescence; at 3.6 µM; active compounds read high
[5] = StAR promoter reporter inhibitors, counter-screen for LRH-1 inverse agonist project, cell-based, luminescence, high throughput (AID 651611; in the data active = inhibition above about 28%); settings: StAR promoter luciferase reporter counterscreen, at 3.6 µM, active compounds read high
[6] = molecular target: Nuclear receptor subfamily 5 group A member 2 (Homo sapiens) (UniProt O00482); assay: NR5A2 activity suppression in reporter cells – cell-based, luminescence, confirmation (AID 651613; in the data active = inhibition above about 42%;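 also: HEK293T cells co-transfected with LRH-1 and StAR promoter luciferase reporter; 0% = vehicle wells and 100% = parental cells lacking receptor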); settings: cell-based LRH-1 luciferase reporter, inverse agonism; at 3.6 µM; active compounds read high
[7] = molecular target: Steroidogenic factor 1 (Homo sapiens) (UniProt Q13285); assay: inverse agonism at SF1 nuclear receptor – cell-based, luminescence, high throughput, counter-screen for LRH-1 inverse agonist project (AID 651614; in the data active = inhibition above about 44%;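 also: cells cotransfected with StAR promoter reporter and SF1 expression vector; 0% = vehicle on cells with receptor and 100% = vehicle on cells lacking receptor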); settings: cell-based SF1 luciferase reporter, at 3.6 µM, active compounds read high
[8] = compounds suppressing VP16-driven luciferase signal – cell-based, luminescence, high throughput, counter-screen for LRH-1 inverse agonist project (AID 651615; in the data active = inhibition above about 33%); settings: Gal4-VP16 luciferase reporter cells, at 3.6 µM, active compounds read high
[9] = tested on: transactivating tegument protein VP16 (Human herpesvirus 1); assay: compounds suppressing VP16-driven luciferase signal – cell-based, luminescence, single concentration, counter-screen for SRC2 inhibitor project (AID 652007; in the data active = inhibition above about 36%); settings: cell-based VP16 transactivation luciferase reporter, at 8.9 µM, active compounds read high
[10] = molecular target: Nuclear receptor coactivator 2 (Homo sapiens) (UniProt Q15596); assay: inhibition of GAL4-SRC2 driven luciferase expression – cell-based, luminescence, HEK293, triplicate, confirmation (AID 652008;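 active = mean inhibition above 46.5%, the solvent-only control mean plus 3 SD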;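 also: 0% = DMSO-treated cells and 100% = Gossypol at 36 µM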); settings: HEK293 GAL4-SRC2 luciferase reporter, at 8.9 µM, active compounds read high
[11] = reduced OD of V66 E. coli with T4 gene 2 phage – absorbance, RecBCD inhibitor project, confirmation (AID 651982;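 active = mean inhibition over triplicates exceeding the hit threshold derived in the original primary screen, cut at about 11% in these data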); settings: E. coli V66 + T4 2- phage, growth OD; at 11.9 µM; active compounds read high
[12] = bacterial growth inhibition – absorbance, high throughput, counter-screen for RecBCD inhibitor project (AID 651983; in the data active = inhibition above about 20%;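 also: E. coli strain V66 grown with compound alone and no phage infection; 0% = bacteria with DMSO vehicle only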); settings: E. coli viability, absorbance (OD) growth; at 11.9 µM; active compounds read high
[13] = reduced optical density, T4-challenged addAB+ bacteria – absorbance, E. coli V3065, T4 phage, counter-screen for RecBCD inhibitor project, confirmation (AID 651984;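 active = mean inhibition above the solvent-only control wells' mean plus 3 SD, cut at about 22% in these data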;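 also: higher means less bacterial growth from phage killing when AddAB is blocked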); settings: E. coli expressing H. pylori AddAB + T4 phage, OD growth; at 11.9 µM; active compounds read high; gene 2 mutant T4, recBCD-deleted host

Sequence of Nuclear receptor coactivator 3 (Homo sapiens) (Q9Y6Q9 whole entry, looked up, the tested form may be a part): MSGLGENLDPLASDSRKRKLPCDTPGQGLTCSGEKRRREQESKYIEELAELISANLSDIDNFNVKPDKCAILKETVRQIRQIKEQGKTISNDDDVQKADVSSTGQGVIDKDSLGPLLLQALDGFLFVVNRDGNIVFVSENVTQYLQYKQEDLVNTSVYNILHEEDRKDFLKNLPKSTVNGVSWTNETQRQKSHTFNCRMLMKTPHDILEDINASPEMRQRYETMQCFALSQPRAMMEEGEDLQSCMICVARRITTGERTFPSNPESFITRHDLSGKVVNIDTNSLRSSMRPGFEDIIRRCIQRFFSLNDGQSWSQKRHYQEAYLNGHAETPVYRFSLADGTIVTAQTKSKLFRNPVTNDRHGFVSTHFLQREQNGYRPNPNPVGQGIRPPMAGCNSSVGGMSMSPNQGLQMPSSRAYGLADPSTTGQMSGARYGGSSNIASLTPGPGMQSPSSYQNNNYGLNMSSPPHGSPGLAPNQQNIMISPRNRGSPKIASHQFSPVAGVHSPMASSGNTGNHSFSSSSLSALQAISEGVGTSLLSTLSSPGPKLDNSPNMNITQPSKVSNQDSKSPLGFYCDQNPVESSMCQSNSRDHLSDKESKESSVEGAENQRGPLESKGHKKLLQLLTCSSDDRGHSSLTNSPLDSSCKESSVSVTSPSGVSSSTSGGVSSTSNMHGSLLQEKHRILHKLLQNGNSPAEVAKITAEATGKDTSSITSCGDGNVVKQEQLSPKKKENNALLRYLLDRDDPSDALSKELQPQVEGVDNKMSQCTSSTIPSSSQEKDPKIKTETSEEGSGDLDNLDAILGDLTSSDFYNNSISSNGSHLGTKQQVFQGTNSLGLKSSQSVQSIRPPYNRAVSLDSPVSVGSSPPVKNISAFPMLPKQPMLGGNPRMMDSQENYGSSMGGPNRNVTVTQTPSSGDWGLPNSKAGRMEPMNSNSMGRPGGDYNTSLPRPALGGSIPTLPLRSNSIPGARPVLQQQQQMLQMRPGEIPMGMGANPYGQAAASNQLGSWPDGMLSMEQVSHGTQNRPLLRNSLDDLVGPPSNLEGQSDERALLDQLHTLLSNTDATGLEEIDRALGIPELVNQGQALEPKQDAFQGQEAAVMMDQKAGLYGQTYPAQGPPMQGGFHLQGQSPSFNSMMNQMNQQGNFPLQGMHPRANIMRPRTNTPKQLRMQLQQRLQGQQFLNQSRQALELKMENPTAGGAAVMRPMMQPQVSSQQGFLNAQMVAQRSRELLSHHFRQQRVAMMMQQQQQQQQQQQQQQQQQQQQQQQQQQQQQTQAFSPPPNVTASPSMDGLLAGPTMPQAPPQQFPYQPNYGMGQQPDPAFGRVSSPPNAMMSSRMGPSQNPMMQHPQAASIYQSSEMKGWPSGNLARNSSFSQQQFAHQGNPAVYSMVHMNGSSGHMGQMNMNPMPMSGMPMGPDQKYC
Sequence of Nuclear receptor coactivator 1 (Homo sapiens) (Q15788 whole entry, looked up, the tested form may be a part): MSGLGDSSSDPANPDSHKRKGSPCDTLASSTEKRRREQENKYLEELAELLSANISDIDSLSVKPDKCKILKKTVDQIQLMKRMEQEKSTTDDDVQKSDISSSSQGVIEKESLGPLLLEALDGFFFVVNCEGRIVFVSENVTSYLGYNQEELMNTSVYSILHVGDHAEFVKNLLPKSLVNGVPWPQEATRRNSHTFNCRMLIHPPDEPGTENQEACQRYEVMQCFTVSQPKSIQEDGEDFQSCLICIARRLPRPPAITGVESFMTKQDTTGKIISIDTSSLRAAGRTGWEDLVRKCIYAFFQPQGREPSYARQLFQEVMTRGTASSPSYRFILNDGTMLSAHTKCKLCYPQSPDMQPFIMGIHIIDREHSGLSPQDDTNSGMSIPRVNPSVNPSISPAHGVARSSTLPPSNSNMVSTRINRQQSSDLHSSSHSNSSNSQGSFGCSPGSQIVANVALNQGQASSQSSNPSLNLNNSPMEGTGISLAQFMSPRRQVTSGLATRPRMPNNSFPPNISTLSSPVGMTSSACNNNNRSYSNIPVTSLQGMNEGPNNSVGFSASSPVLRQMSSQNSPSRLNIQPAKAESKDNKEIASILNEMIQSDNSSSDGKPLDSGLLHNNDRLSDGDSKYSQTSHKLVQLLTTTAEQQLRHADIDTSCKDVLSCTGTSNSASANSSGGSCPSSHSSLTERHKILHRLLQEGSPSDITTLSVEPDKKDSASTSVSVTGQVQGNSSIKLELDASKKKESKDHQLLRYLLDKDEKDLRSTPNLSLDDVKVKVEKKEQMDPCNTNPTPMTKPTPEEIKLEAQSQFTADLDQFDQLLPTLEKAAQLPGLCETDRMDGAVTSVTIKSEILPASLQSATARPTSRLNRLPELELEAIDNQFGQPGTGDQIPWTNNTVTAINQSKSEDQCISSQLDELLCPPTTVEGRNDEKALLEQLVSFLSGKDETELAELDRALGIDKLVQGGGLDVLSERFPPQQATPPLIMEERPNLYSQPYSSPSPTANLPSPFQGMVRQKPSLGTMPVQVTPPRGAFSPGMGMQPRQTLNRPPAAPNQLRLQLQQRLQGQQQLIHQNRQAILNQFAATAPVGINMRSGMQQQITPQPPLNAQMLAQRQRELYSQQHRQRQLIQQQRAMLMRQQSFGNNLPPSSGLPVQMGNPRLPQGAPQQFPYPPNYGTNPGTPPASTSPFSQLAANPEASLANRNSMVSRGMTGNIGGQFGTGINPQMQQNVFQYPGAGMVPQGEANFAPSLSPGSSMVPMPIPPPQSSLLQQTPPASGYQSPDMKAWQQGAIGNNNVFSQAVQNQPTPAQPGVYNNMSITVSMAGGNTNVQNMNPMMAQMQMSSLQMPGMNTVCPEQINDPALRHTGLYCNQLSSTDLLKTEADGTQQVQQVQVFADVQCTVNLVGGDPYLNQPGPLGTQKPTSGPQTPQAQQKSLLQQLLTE
Sequence of Steroidogenic factor 1 (Homo sapiens) (Q13285 whole entry, looked up, the tested form may be a part): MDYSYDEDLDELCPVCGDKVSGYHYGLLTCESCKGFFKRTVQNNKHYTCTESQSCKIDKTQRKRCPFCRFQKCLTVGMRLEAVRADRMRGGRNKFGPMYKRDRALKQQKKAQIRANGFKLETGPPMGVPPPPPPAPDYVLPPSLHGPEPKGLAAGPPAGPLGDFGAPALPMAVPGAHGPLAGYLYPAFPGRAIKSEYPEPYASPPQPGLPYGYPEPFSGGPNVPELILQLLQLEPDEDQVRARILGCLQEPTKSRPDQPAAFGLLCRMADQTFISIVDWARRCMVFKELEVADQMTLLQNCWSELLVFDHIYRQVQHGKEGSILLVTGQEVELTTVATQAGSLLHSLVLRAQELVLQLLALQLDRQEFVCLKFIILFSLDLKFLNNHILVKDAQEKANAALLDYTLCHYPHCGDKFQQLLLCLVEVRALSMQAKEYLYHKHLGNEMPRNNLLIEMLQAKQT
Sequence of Nuclear receptor subfamily 5 group A member 2 (Homo sapiens) (O00482 whole entry, looked up): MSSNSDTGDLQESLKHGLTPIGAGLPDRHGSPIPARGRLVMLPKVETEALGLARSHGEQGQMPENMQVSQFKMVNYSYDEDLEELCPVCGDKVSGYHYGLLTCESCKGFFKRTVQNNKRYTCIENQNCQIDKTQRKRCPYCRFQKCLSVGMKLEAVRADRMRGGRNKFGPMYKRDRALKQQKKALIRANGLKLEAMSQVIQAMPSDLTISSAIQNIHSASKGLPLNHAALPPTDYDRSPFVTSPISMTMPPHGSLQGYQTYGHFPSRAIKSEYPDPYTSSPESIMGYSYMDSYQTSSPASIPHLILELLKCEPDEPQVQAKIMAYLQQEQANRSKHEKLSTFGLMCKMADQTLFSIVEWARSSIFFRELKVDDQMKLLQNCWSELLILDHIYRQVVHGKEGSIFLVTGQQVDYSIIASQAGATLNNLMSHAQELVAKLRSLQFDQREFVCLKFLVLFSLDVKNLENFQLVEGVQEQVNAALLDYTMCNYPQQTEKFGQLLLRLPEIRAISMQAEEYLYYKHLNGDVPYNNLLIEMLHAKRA

SMILES	inhibition [1]	inhibition [2]	inhibition [3]	inhibition [4]	inhibition [5]	inhibition [6]	inhibition [7]	inhibition [8]	inhibition [9]	inhibition [10]	inhibition [11]	inhibition [12]	inhibition [13]
N#Cc1sc2nccc(Nc3ccccc3)c2c1N	87.1% (active)	62.4% (active)	62.9% (active)	58.6% (active)	32.5% (active)	66.4% (active)	48.8% (active)	79.6% (active)	4.1%	52.2% (active)	–	–	–
CC1CC(C)C(=O)C(C(CC2CC(=O)NC(=O)C2)OC(=O)CC(=O)c2ccccc2)C1 (stereo not given)	93.1% (active)	88.9% (active)	81.3% (active)	87.8% (active)	91.6% (active)	108% (active)	96.9% (active)	91.7% (active)	37.2% (active)	52.5% (active)	–	–	–
COCC(=O)OC1CCn2c1nc1c2C(=O)C(C)=C(NC(C)=O)C1=O (stereo not given)	91.9% (active)	86.7% (active)	75.1% (active)	85.7% (active)	80.1% (active)	99.7% (active)	86.6% (active)	90.8% (active)	57.3% (active)	73.5% (active)	–	–	–
CCc1ccn2cc(-c3cc(-c4ccccc4)no3)nc2c1	2.16%	7.18%	-92.4%	-4.46%	–	–	–	–	36.5% (active)	61.6% (active)	–	–	–
COc1cc([C@@H]2c3cc4c(cc3[C@@H](O[C@@H]3O[C@@H]5CO[C@@H](C)O[C@H]5[C@H](O)[C@H]3O)[C@H]3COC(=O)[C@H]23)OCO4)cc(OC)c1O	64.4% (active)	8.66%	62.5% (active)	6.22%	–	69.3% (active)	44.6% (active)	–	–	–	–	–	–
CCc1cc(-c2[nH]ncc2-c2ccc3c(c2)OCO3)c(O)cc1O	59.9% (active)	34.5% (active)	27.7%	39.8% (active)	–	–	–	–	30.3%	18.2%	–	–	–
COCCn1c(C)cc(C2=NNC(=NC3CC3)SC2)c1C	91.2% (active)	87.2% (active)	85.7% (active)	86.1% (active)	–	–	–	–	90.8% (active)	96.7% (active)	–	–	–
Cc1ccc2occ(/C=N/NC(=O)[C@@H](N)Cc3ccccc3)c(=O)c2c1	37.9%	17%	15.7%	23.3%	–	–	–	–	4.17%	44.1%	–	–	–
Cc1ccc(/C=N/NC(=O)C2=NNC(c3ccccc3)(c3ccccc3)C2)c(O)c1	71.4% (active)	57.5% (active)	45.4%	51.8% (active)	–	–	–	–	–	–	3.86%	5.88%	5.05%
O=c1c2ccccc2cnn1-c1nc2ccccc2[nH]1	57.4% (active)	50.6% (active)	22.3%	41.9% (active)	–	–	–	–	76.6% (active)	84.9% (active)	–	–	–
CC(C)(C)OC(=O)N1Cc2ccccc2C[C@H]1C(=O)NCC(=O)Nc1ccc2c(c1)OCCO2	28.9%	1.92%	5.58%	-7.64%	–	–	–	–	-3.02%	52% (active)	–	–	–
c1cc(-c2cnc3cccnn23)c2cccnc2c1	65.8% (active)	42.7% (active)	57.9% (active)	40.2% (active)	–	–	–	–	-9.33%	26.5%	–	–	–
CC1(Cc2ccc(Cl)cc2)C(=O)Nc2ccc(-c3cccnc3)cc21 (stereo not given)	73.7% (active)	49.3% (active)	59.2% (active)	52.8% (active)	–	–	–	–	6.39%	53.2% (active)	–	–	–
Cc1ccc2nc(C(F)(F)F)c(C#N)c(N)c2c1	48.2% (active)	9.27%	27.6%	2.5%	–	–	–	–	1.92%	50.1% (active)	–	–	–
O[C@@H]1[C@@H](O)C=C2CCN3Cc4cc5c(cc4[C@H]1C23)OCO5 (stereo not given in full)	84.3% (active)	77.5% (active)	48.1% (active)	76.7% (active)	–	105% (active)	93.4% (active)	–	15.7%	-13.8%	–	–	–
Nc1nc(=S)c2ncn([C@@H]3O[C@H](CO)[C@@H](O)[C@H]3O)c2[nH]1	67.6% (active)	23.3%	11.8%	29.9% (active)	–	77.2% (active)	48.2% (active)	–	–	–	–	–	–
COc1ccc(Cc2nnc(N/N=C/c3ccccc3O)[nH]c2=O)cc1OC	84.5% (active)	77% (active)	76.7% (active)	82.6% (active)	–	–	–	–	21.2%	38.8%	–	–	–
C[C@H]1O[C@@H](O[C@H]2[C@@H](O)C[C@H](O[C@H]3[C@@H](O)C[C@H](O[C@H]4CC[C@@]5(C)[C@H](CC[C@@H]6[C@@H]5C[C@@H](O)[C@]5(C)[C@@H](C7=CC(=O)OC7)CC[C@]65O)C4)O[C@@H]3C)O[C@@H]2C)C[C@H](O)[C@@H]1O	96.8% (active)	88.6% (active)	80.6% (active)	87.5% (active)	–	110% (active)	97.7% (active)	–	70.2% (active)	55.2% (active)	–	–	–
C=C1C(=O)OC2CC1C(OC(C)=O)CC(C)=CCCC(C)=CCCC2(C)O (stereo not given)	0.28%	39.9% (active)	23.6%	34.9% (active)	39.1% (active)	25.2%	25%	56% (active)	26.4%	38.7%	–	–	–
